# In the library only some 2% were active in any assay of this set; here they are far more common.
# Abeta yeast res: A-beta toxicity reversal in yeast. yeast expressing A-beta42, growth rescue, OD600, 48 h; response scale: 0% DMSO, 100% iron-clioquinol control. Potency, µM (highest dose often 46.1 µM), usual class: activators. actives 0.063% (n = 410,000). AID 1347071; also: nearly all actives have a fitted effect of over 55% in size
#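 Growth rescue measured by 600 nm absorbance after 48 h yeast culture at 30 C with compound. Values normalized between DMSO and an equimolar ferric chloride plus clioquinol control.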
# mIDH1 inhibitor: inhibitors of human mutant IDH1 R132H; O75874; IDH1-R132H enzyme, NADPH consumption, diaphorase/resazurin fluorescence; Potency, µM (highest dose often 76.6 µM), hits mostly inhibitors; actives 0.093% (n = 390,000); AID 602179; also: nearly all actives have a fitted effect of over 65% in size
# Target sequence (O75874 whole entry R132H, stated change not applied): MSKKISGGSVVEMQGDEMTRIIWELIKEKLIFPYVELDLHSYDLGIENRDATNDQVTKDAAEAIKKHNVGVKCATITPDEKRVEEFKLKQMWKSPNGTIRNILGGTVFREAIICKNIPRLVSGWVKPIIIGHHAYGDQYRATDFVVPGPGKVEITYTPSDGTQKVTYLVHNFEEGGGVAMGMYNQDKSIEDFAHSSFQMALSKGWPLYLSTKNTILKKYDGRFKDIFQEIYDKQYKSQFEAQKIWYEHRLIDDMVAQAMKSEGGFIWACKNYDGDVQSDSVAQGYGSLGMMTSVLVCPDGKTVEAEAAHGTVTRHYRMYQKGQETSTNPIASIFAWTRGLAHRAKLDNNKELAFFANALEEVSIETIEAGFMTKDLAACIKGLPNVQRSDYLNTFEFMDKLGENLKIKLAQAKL
#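 IDH1-R132H (0.5 ug/mL) preincubated 30 min with compound, then NADPH (0.016 mM) and alpha-KG (2 mM) added; 80 min at RT, pH 7.5. Remaining NADPH coupled via diaphorase/resazurin to fluorescence (540/590 nm); concentration-response curves normalized to no-enzyme control.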
# aSyn yeast inh: inhibitors of alpha-synuclein toxicity in yeast | Yeast expressing alpha-synuclein, growth rescue, BacTiter-Glo, 24 h | actives 0.14% (n = 370,000) | Potency, µM (series often up to 46.1 µM), actives largely listed as activators | AID 652106; also: nearly all actives have a fitted effect of over 65% in size
#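 Rescue of yeast growth: cells expressing toxic alpha-synuclein, induced in galactose at OD600 0.02, incubated with compound 24 h at 30 C. ATP luminescence quantified growth; inhibitors of toxicity appear as activators.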
# LDHA block: blocks human lactate dehydrogenase A; P00338; purified LDHA, NADH/diaphorase-resazurin fluorescence; hits give low values; activity change, % (values are at about 110 or 230 µM); actives 0.15% (n = 480,000); AID 1347041; in the data active = activity change below about -30%; inconclusive = mostly about -25% to -30%
#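 LDH5 2 nM; NADH 0.06 mM, pyruvate 0.2 mM; 200 mM Tris pH 7.4, EDTA, Tween-20; 5 min RT. Detection: diaphorase 0.133 mg/mL + resazurin 37 µM, fluorescence ex540/em590 at 0 and 20 min; normalized to enzyme-free and DMSO wells.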
# TDP43 rescue: rescues yeast growth from TDP-43 toxicity; TDP-43 expressing yeast growth rescue, BacTiter-Glo, 24 h; actives 1.8% (n = 410,000); Potency, µM (highest dose often 46.1 µM), hits mostly activators; also: nearly all actives have a fitted effect of over 50% in size
#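 Growth rescue of TDP-43-toxic yeast measured as ATP luminescence (BacTiter-Glo). Cells grown to mid-log in raffinose, induced in galactose at OD600=0.02, exposed to compound 24 hr at 30 deg C.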
# FUS yeast rescue: FUS proteinopathy suppression in yeast. S. cerevisiae FUS-expressing, growth rescue, OD600, 24 h. Potency, µM (series often up to 76.6 µM), hits mostly activators. actives 0.24% (n = 390,000); also: nearly all actives have a fitted effect of over 55% in size
#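 Toxicity suppression screen in FUS-yeast. Cells induced with 2% galactose, starting OD 0.005, treated 24hr at 30C with compounds at multiple final concentrations; growth by OD600.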
# A number is an active result; n = inactive; u = inconclusive; x = no result shown. Unless noted, calls follow the shape of the dose curve; as a rule, active = well fitted curve in the direction sought with a large enough effect; inconclusive = small, poorly fitted or top-dose-only effect, or another doubt; inactive = no such curve, though single readings can be large; an effect the other way counts as inactive or inconclusive.
SMILES,Abeta yeast res,mIDH1 inhibitor,aSyn yeast inh,LDHA block,TDP43 rescue,FUS yeast rescue
CCc1ccccc1NC(=O)c1sc2nc(C)cc(C)c2c1N,n,n,n,n,18µM,n
Cc1ccc(SCc2nc(N)nc(Nc3ccccc3C)n2)c(C)c1,u,n,n,n,u,n
COc1cccc(/C=C/C(=O)c2cccc([N+](=O)[O-])c2)c1,n,n,n,n,n,n
COc1ccc2c(c1)CCc1sc(NC(=O)c3ccco3)nc1-2,n,n,n,n,20µM,n
Cc1ccc(C)c(NS(=O)(=O)c2ccc(N3CC(C(=O)O)CC3=O)cc2)c1 (stereo not given),x,x,x,n,x,x
O=C1OCC(c2ccccc2)=C1c1ccccc1,n,n,n,n,18µM,n
Cc1ccc2c3cc(-c4ccccc4)cn3ccn12,x,x,x,n,x,x
CCC(=O)Nc1cccc(C(=O)OCc2cccc([N+](=O)[O-])c2)c1,n,n,n,n,11µM,n
CN(c1ccc(Cl)cc1)c1cc(=O)n(C)c2ccccc12,n,n,n,n,16µM,n
CCOc1ccc(S(=O)(=O)N(CC(=O)Nc2cccc(C)c2)c2ccccc2)cc1,x,x,x,-34,x,x
CC(=O)c1cccc(NC(=O)C2(C)Cc3c(-c4ccccc4)ccnc3O2)c1 (stereo not given),n,x,n,n,20µM,n
Cc1cccc(C)c1NC(=O)C(c1ccccc1)n1c(=O)c(-c2cc3ccccc3[nH]2)nc2ccccc21 (stereo not given),u,x,n,n,u,n
COc1ccc(NS(=O)(=O)c2ccc(-c3cnc(C4CC4)o3)cc2)cc1OC,n,n,n,n,n,n
O=C(CSCC(=O)N1CCCCC1)Nc1nc(-c2ccc(Cl)s2)cs1,n,n,n,n,20µM,n
COc1cc(NC(=O)CCc2c[nH]c3ccccc23)cc(OC)c1OC,x,x,x,n,x,x
Cn1c(SCc2cc(=O)n3[nH]cc(C#N)c3n2)nnc1-c1ccc(C(C)(C)C)cc1,x,x,x,n,x,x
O=C(Nc1ccccc1)OCCCc1ccccc1,n,n,n,n,u,n
COc1ccc(/C=C/C(=O)c2ccc([N+](=O)[O-])o2)cc1,n,n,n,n,n,n
O=C(O)CCCc1c[nH]c2ccccc12,x,x,x,n,x,x
CN1c2ccccc2SC2C(c3ccccc3)=NOC21 (stereo not given),n,x,n,n,18µM,n
Cc1ccc(S(=O)(=O)NCCc2csc(-c3ccc(Cl)cc3)n2)cc1,u,n,x,n,20µM,n
COc1ccc(/C=C\c2onc(C)c2S(=O)(=O)N2CCC(C(=O)Nc3ccccc3OC)CC2)cc1,n,n,x,n,n,13µM
Cc1cccc(C)c1NC(=O)C(c1ccc(C#N)cc1)n1c(=O)c(-c2cc3ccccc3[nH]2)nc2ccccc21 (stereo not given),u,x,n,n,10µM,n
Cc1cccc2c(C(=O)N3CCN(c4ccccn4)CC3)cc(-c3cccc(Br)c3)nc12,n,n,n,n,17.8µM,u
O=C(Nc1cc(C(F)(F)F)ccc1-n1cncn1)c1ccc(Cl)cc1,n,n,n,n,n,n
SMILES,Abeta yeast res,mIDH1 inhibitor,aSyn yeast inh,LDHA block,TDP43 rescue,FUS yeast rescue
COc1ccc(-c2nc(CNS(=O)(=O)c3ccc(C)cc3)cs2)cc1,n,x,x,n,n,n
CCOc1ccccc1C1CC(c2cccc(NS(C)(=O)=O)c2)=NN1C(=O)c1ccco1 (stereo not given),x,x,x,n,x,x
CCC1c2ccsc2CCN1C(=O)CC(c1ccccc1)c1ccccc1 (stereo not given),x,x,x,n,x,x
CCn1c2ccccc2c2cc(CN3CCN(S(=O)(=O)Cc4ccccc4)CC3)ccc21,n,n,n,-30,n,n
CC(=O)Nc1ccc(-c2cn3ccsc3n2)cc1,n,n,n,n,n,n
CC(=O)c1c(C)[nH]c(C(=O)C(C)Sc2ccccc2Cl)c1C (stereo not given),x,x,x,n,x,x
Nc1nnnn1/N=C/c1ccc(Br)cc1,u,n,n,n,n,n
CC(C)NC(=S)N/N=C/c1ccc(C(C)(C)C)cc1,5.6µM,n,n,n,n,n
NC(=S)Nc1nccc(-c2cccs2)n1,n,n,n,n,n,n
CC(C)(C)OC(=O)COc1cc(OCC(=O)OC(C)(C)C)c2c(=O)cc(-c3ccccc3)oc2c1,n,n,n,n,n,32µM
COC(=O)[C@]12C[C@H](CC(=O)N3CCCCC3)C(=O)N(CCc3ccc(OC)c(OC)c3)C1=C[C@H](C(C)(C)C)O[C@@H]2C,x,x,x,x,x,n
CCS(=O)(=O)CC(=O)O,x,x,x,n,x,x
O=C(NCc1ccc2c(c1)OCO2)c1ccc(COc2cccc(Cl)c2)o1,u,n,u,n,14.1µM,n
CC(C)CC(=O)N1CCN(c2ccc([N+](=O)[O-])cc2Cl)CC1,n,n,u,n,12.6µM,n
COc1ccccc1-c1nc(S(=O)(=O)c2ccc3c(c2)OCCO3)c(NC(C)C)o1,x,x,x,n,x,x
COc1cccc2sc3ccc(C#Cc4ccc(N)cc4)cc3c(=O)c12,n,n,n,n,n,32µM
CC(=O)N(c1ccc(Cl)cc1)c1cn(C(C)=O)c2ccccc12,n,n,n,n,20µM,n
O=C(c1cc(-c2ccncc2)nc2ccccc12)N1CCCC(C(F)(F)F)C1 (stereo not given),n,n,n,n,n,n
Cc1cc2cc(N)ccc2[nH]1,x,x,x,n,x,x
COc1ccc(-c2cc(C(=O)N3CCN(c4ccccc4)CC3)no2)cc1,n,n,n,n,11µM,n
CC(=O)c1sc(Nc2ccc(Oc3ccccc3)cc2)nc1C,n,x,n,n,35.5µM,n
NNc1nnc(-c2ccccc2)c(-c2ccccc2)n1,n,n,n,n,n,35.5µM
Cc1cccc2sc(N(Cc3cccnc3)C(=O)CCOc3ccccc3)nc12,n,n,x,n,n,n
COC(=O)CNC(=O)COC(=O)c1cc(=O)c2ccccc2o1,x,x,x,n,x,x
Cc1nc(-c2cccnc2)sc1C(=O)Nc1cccc(C(F)(F)F)c1,n,n,n,n,13µM,n
CC(NC(=O)c1ccco1)c1cccc2ccccc12 (stereo not given),n,n,n,n,20µM,n
O=C(CSc1nnc(COc2ccccc2)n1-c1ccccc1)Nc1ccc(S(=O)(=O)Nc2nccs2)cc1,x,x,x,x,x,20µM
Cc1cccc(NC(=O)COc2ncnc3ccc(Br)cc23)c1C,x,x,x,-31,x,x
Cc1cccc(NC(=O)CC(C)c2ccccc2)c1 (stereo not given),x,x,x,n,x,x
CC(C)(C)OC(=O)NCCc1nnc(SCc2ccc(Cl)cc2)o1,n,n,n,n,18µM,u

# Screening data as filed in PubChem BioAssay.
